Source: PubChem BioAssay
Rows were chosen to be rich in hits. Some 21% of all compounds tested hit in one or more screens of this group.
Pf growth 48h – inhibits P. falciparum growth in the first generation, 48 h; P. falciparum luciferase growth in erythrocytes, 48 h; Potency, µM (top dose mostly 28.7 µM), most hits filed as inhibitors; 5.9% of 310,000 active; AID 504832
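Luminescence readout; reporter = integrated firefly luciferase in P. falciparum. RBC culture at 2% hematocrit, 0.1% parasitemia final, 37 C/5% CO2; decreased signal taken as growth inhibition.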
Pf growth 96h – P. falciparum growth inhibition at 96 hours | P. falciparum luciferase reporter growth, 96 h | Potency, µM (titrated, usually from 28.7 µM), most hits filed as inhibitors | 6.9% of 320,000 active | AID 504834
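Two parasite generations (96 h, 37 C, 5% CO2) of compound exposure in infected erythrocytes (0.05% parasitemia, 2% hematocrit). Luciferase-reporter P. falciparum; decreased luminescence indicates inhibited growth, aimed at apicoplast-acting delayed death.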
CHX counter – counter-screen for Shiga toxin inhibitors: cycloheximide protein synthesis inhibition | cell reporter, cycloheximide protein synthesis inhibition counterscreen | AID 2314 | max response, % | 12% of 300,000 active; in the data active means max response mostly above about 13%, no sharp cut-off; inactive means mostly below about 14%; further: read at 38.3 µM for the half of the compounds with a filed dose
Shiga toxin inh – Shiga toxin inhibition | Vero cells, Shiga toxin protein synthesis inhibition reporter | AID 2315 | 9.2% of 290,000 active | inhibition, % at 38.7 µM; in the data active means inhibition mostly above about 28%, no sharp cut-off; inactive means mostly below about 43%
Each line names hits and unclear results; the compound was inactive in the other large screens. Unless noted, the call rests on the fitted dose curve; in most records, active means well fitted inhibition curve with a large enough effect; inconclusive means small, poorly fitted or top-dose-only effect, or another doubt; inactive means no such curve, though single readings can be large or run the other way.

CCOC(=O)C1CCC/C1=N\NC(=O)CN(c1cc(OC)ccc1OC)S(=O)(=O)c1ccccc1 (stereo not drawn)	Pf growth 48h inconclusive
COc1ccc(N2CCN(C(=O)CCCn3nnnc3CN3CCOCC3)C(C)C2)cc1 (stereo not drawn)	Pf growth 96h 11.7µM
CC(=O)c1ccc(N2CCN(C(=O)c3ccco3)CC2)c(F)c1	CHX counter 48, Shiga toxin inh 59 (no result: Pf growth 96h)
CCC1(c2ccccc2)NC(=S)N(c2ccc(C)cc2)N1 (stereo not drawn)	Pf growth 96h inconclusive, CHX counter 27.4
Oc1ccc(/C=N/Nc2ccnc3cc(Cl)ccc23)cc1O	Pf growth 48h 0.657µM, Pf growth 96h 0.738µM
COc1cccc(C2CC(c3cccc(OC)c3)n3nc(N)nc3N2)c1 (stereo not drawn)	Pf growth 96h 11.7µM
CCc1ccc(Nc2cnn(-c3nc4ccccc4s3)c(=O)c2Cl)cc1	Pf growth 96h inconclusive, CHX counter 70.8, Shiga toxin inh 83.9
O=C(CN(c1ccccc1)S(=O)(=O)c1ccc(F)cc1)NC1CCCCCC1	Pf growth 96h 2.33µM
COc1ccc(C(CNC(=O)COc2ccccc2)N2CCCCC2)cc1 (stereo not drawn)	Pf growth 48h inconclusive, Pf growth 96h 14.7µM (no result: CHX counter, Shiga toxin inh)
Cc1cc(C)n2nc(C(=O)OCC(=O)c3ccc(F)cc3)nc2n1	none (no result: CHX counter, Shiga toxin inh)
CCc1ccc(C(=O)NNC(=O)CN2C(=O)NC3(CCCC3)C2=O)cc1	none (no result: CHX counter, Shiga toxin inh)
O=C1CN(C(=O)COc2ccc(F)cc2Br)c2ccccc2N1	Pf growth 48h inconclusive, Pf growth 96h inconclusive, Shiga toxin inh 36.0
CC(=O)Nc1ccc2sccc2c1	Pf growth 48h inconclusive, Pf growth 96h inconclusive
CC(C)CCn1c(CN2CCN(C(=O)c3ccco3)CC2)nc2c1c(=O)n(C)c(=O)n2C	Pf growth 96h 6.6µM (no result: Pf growth 48h)
COc1ccccc1OCC(=O)N/N=C/c1cccc2cccnc12	Pf growth 96h 13µM
COc1ccccc1CNC(=O)CCNS(=O)(=O)c1ccc2c(c1)CC(C)N2C(C)=O (stereo not drawn)	Pf growth 96h inconclusive
O=C(COC(=O)CCN=C1NS(=O)(=O)c2ccccc21)NNC(=O)c1ccccc1	Pf growth 48h inconclusive (no result: CHX counter, Shiga toxin inh)
CC1CCN(C(=O)c2[nH]cnc2C(=O)Nc2ccc(Cl)cc2)CC1	Pf growth 96h inconclusive (no result: CHX counter, Shiga toxin inh)
CCN(CC)CCCN(Cc1cc2cc3c(cc2[nH]c1=O)OCCO3)C(=O)Nc1ccc(F)cc1	Pf growth 48h inconclusive, Pf growth 96h inconclusive, CHX counter 14.0, Shiga toxin inh 78.4
COc1ccc(C(=O)Oc2ccc(C(C)=O)cc2)c(OC)c1	CHX counter 30
CCOC(=O)c1c(NC(=S)Nc2ccc(Cl)cc2)sc(C)c1C	Pf growth 96h inconclusive (no result: Pf growth 48h)
O/N=C(\CN1CCCCC1)c1ccccc1	none (no result: Pf growth 48h)
CCOC(=O)N1CCN(C(=O)c2ccc(NC(=O)c3ccc(C)cc3)cc2)CC1	Pf growth 48h inconclusive, CHX counter 31.4 (no result: Pf growth 96h)
CCOC(=O)C1(c2ccccc2)CCN(CCC(=O)Nc2ccccc2OC)CC1	Pf growth 48h inconclusive, Pf growth 96h inconclusive
COC(=O)c1ccc(Oc2coc3cc(OCc4ccc([N+](=O)[O-])cc4)ccc3c2=O)cc1	none
COc1cccc(NC(=O)C2CCCO2)c1 (stereo not drawn)	none (no result: Shiga toxin inh)
COc1ccc(-c2n[nH]c(=S)n2-c2ccccc2C)cc1OC	none
CCOC(=O)N1CCN(C(=O)C2CCN(C(=O)c3ccc([N+](=O)[O-])cc3)CC2)CC1	Pf growth 96h inconclusive
Cc1ccc(-c2nn(Cc3ccccc3)cc2C=O)cc1	CHX counter 85, Shiga toxin inh 55
Cc1ccnc(NS(=O)(=O)c2ccc(-n3cccn3)cc2)c1	Pf growth 96h 10.4µM
CCC(C)(C)C1CCC2(CC1)NC(=O)N(CC(=O)N1CCN(S(=O)(=O)c3cc(C)ccc3C)CC1)C2=O (stereo not drawn)	none
CCn1c(-c2ccccc2Cl)nn(CC(=O)NCCc2ccccc2)c1=S	Pf growth 96h inconclusive
C=CCSc1nnc(-c2nnc(SCC=C)n2CC)n1CC	Pf growth 48h 10.4µM, Pf growth 96h 11.7µM
O=C(CCn1c(=S)oc2ccccc21)Nc1ccc2c(c1)OCCO2	CHX counter 14.8
CC(=O)c1cccc(NC(=O)c2cc(Cl)sc2Cl)c1	CHX counter 25, Shiga toxin inh 39
N/C(=N\N=C\c1ccc2c(c1)OCO2)c1nonc1N	CHX counter 45.0, Shiga toxin inh 74.7
Cc1ccc(Nc2nc(-c3cccnc3)nc3ccccc23)cc1	Pf growth 48h 15µM
O=C(N/N=C/c1ccsc1)c1ccc2c(c1)OCO2	none (no result: CHX counter, Shiga toxin inh)
CSCCC(=O)NC1CCCN(CCc2ccccc2)C1 (stereo not drawn)	Pf growth 96h inconclusive
Cc1ccc2[nH]c(-c3ccc(F)cc3F)cc(=O)c2c1	CHX counter 32.2, Shiga toxin inh active (no result: Pf growth 48h, Pf growth 96h)
COc1ccc(-n2c(SCC(=O)N3CCOCC3)nc3ccccc3c2=O)cc1	none
O=C(CSCC(=O)N1CCCCC1)Nc1nc(-c2ccc(Cl)s2)cs1	CHX counter 15.8 (no result: Pf growth 48h)
C=CCNC(=O)COc1c(C)ccc(C)c1C	none
CNC(=O)c1ccc(NC(=O)Cc2ccc(S(=O)(=O)N3CCOCC3)s2)cc1	Pf growth 96h 14.7µM (no result: CHX counter, Shiga toxin inh)
CCCCc1nc2ccn(CC(=O)N(C)C)c(=O)c2n1Cc1ccc(-c2ccccc2-c2nn[nH]n2)cc1	none (no result: Pf growth 48h, Pf growth 96h)
COc1ccc(-c2cc(=O)c3cc(F)ccc3[nH]2)cc1	Pf growth 48h inconclusive, Pf growth 96h inconclusive
CC(=O)Cc1nsc(NC(=O)c2cccs2)n1	CHX counter 30.7
C/C(=N/NC(=O)c1ccoc1C)c1cccc(NC(=O)C2CC2)c1	CHX counter 63.4, Shiga toxin inh 73.2
COc1ccc(Cc2nc(-c3cccnc3)no2)cc1OC	Pf growth 96h inconclusive
COc1nc(-c2ccccc2)cc(-c2ccc(OC)c(OC)c2)n1	Shiga toxin inh 56
COc1ccc(S(=O)(=O)N2CCN(C(=O)c3ccc(NC(C)=O)cc3)CC2)cc1	Pf growth 48h inconclusive (no result: CHX counter, Shiga toxin inh)
CCOC(=O)N1CCN(S(=O)(=O)c2ccc(F)c(C(=O)Nc3ccc(C(C)C)cc3)c2)CC1	Pf growth 48h inconclusive, Pf growth 96h inconclusive
O=C(COc1ccc(Cl)cc1)Nc1ccc2oc(-c3ccncc3)nc2c1	Pf growth 48h inconclusive (no result: Pf growth 96h)
CC(C)CCn1c(NCCc2ccccc2)nc2c1c(=O)n(C)c(=O)n2C	Pf growth 48h inconclusive, Pf growth 96h inconclusive
Cc1ccc(C(C(=O)NC2CCCCC2)N2CCN(C(=O)c3ccco3)CC2)cc1 (stereo not drawn)	Pf growth 48h 11.7µM
Clc1ccc(-c2csc(N/N=C/c3cccnc3)n2)c(Cl)c1	Pf growth 48h 10.4µM, Pf growth 96h 4.65µM
C/C(=N\NC(=O)C1(C)CC1(Br)Br)c1cccc(NC(=O)C(C)(C)C)c1 (stereo not drawn)	Pf growth 96h inconclusive
C[C@]12CC[C@@H]3c4ccc(O)cc4CC[C@H]3[C@@H]1C[C@H](O)C2O (stereo partly drawn)	Pf growth 96h inconclusive (no result: CHX counter, Shiga toxin inh)
Cn1cc(Br)c(C(=O)NNC(=O)c2ccc(Cl)cc2)n1	CHX counter 39
C(=N\Nc1nc(-c2ccccc2)cs1)/c1cccnc1	Pf growth 48h inconclusive, Pf growth 96h inconclusive, CHX counter 46.3, Shiga toxin inh 61.5
COC(C(=O)NC1CCCCCCC1)c1ccccc1 (stereo not drawn)	Pf growth 96h 3.29µM
CN(CCOc1ccc(Cl)cc1)C(=O)C1CCN(C(=O)c2ccc(Cl)cc2)CC1	Pf growth 48h inconclusive, Pf growth 96h inconclusive
CN1N=C(C(=O)N2CCCC(N3CCN(c4ccc(F)cc4)CC3)C2)CCC1=O (stereo not drawn)	Pf growth 96h inconclusive
CCOC(=O)c1sc(NC(=O)CCN2CCN(C)CC2)c(C(=O)OCC)c1C	none
